Compound activity deposited in PubChem by National Center for Advancing Translational Sciences (NCATS).
IL-1B inflam inh – blocks inflammasome-driven IL-1 beta release; THP-1 LPS/ATP IL-1B secretion, AlphaLISA, 16 h; hits give low values; activity change, % at 57.5 µM; hit rate 4.7% among 360,000; AID 743279; in the data active = activity change below about -50%; inconclusive = mostly about -30% to -49%
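THP-1 cells pretreated 1 hr with compounds (up to 57.5 uM final), then stimulated with LPS (250 ng/mL final) plus ATP (1.25 mM final); secreted IL-1B measured by AlphaLISA after 16 hr, decreased signal indicating inhibition.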
HT1080NT lethal – kills 2HG-producing HT-1080-NT fibrosarcoma cells. AID 686970. Potency, µM (top dose mostly 46.1 µM), most hits filed as cytotoxic. HT-1080-NT fibrosarcoma viability, CellTiter-Glo ATP luminescence, 48 h. hit rate 1.6% among 360,000;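 also: NT is the 2HG producing partner of a matched IDH1 knockdown line; nearly all actives have a fitted effect of over 55% in size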
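Fibrosarcoma NT cells, 750 per well in 5% FBS RPMI, were exposed to compound for 48 hours. Viability: CellTiter-Glo luminescence.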
TDP1 cell noCPT – qHTS for Inhibitors of human tyrosyl-DNA phosphodiesterase 1 (TDP1): qHTS in cells in absence of CPT; hit rate 15% among 420,000; Potency, µM (titrated, usually from 46.2 µM), most hits filed as inhibitors; DT40 Tdp1-/- hTDP1 cells, no CPT, ATP luminescence, 48 h; also: nearly all actives have a fitted effect of over 55% in size
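Growth kinetics read by CellTiter-Glo luminescence after ≥48 hr at 37 °C. Cells: DT40 Tdp1-/- stably carrying human TDP1, 400 per well, compound exposure in the absence of CPT (DMSO vehicle).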
HT1080 IDH1KD tx – HT-1080 IDH1 knockdown cell toxicity (counter line); HT-1080 IDH1 knockdown viability, ATP luminescence, 48 h; Potency, µM (series often up to 46.1 µM), actives largely listed as cytotoxic; hit rate 2% among 360,000; AID 686971
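In this qHTS, HT-1080 cells depleted of IDH1 are exposed for 48 h at 37 °C to compound titrations. Toxicity is scored from CellTiter-Glo luminescence, with DMSO as full viability and medium alone as none.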
TDP1 cell CPT – growth inhibition of DT40 Tdp1-/-;hTDP1 cells with camptothecin (screen for TDP1 inhibitors) | chicken DT40 Tdp1-/-;hTDP1 cells + 20 nM CPT, ATP luminescence, 48 h | Potency, µM (series often up to 46.2 µM), hits mostly inhibitors | hit rate 12% among 420,000 | AID 686979; also: nearly all actives have a fitted effect of over 55% in size
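Chicken DT40 Tdp1-/- cells complemented with human TDP1, 400 cells/well, exposed to compounds plus 20 nM camptothecin for at least 48 h at 37 C; viability read as ATP content by CellTiter-Glo luminescence.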
Hits are given with their value; i = inactive; ? = inconclusive; nt = no result shown; [ ] = remark or other dose. Shown are actives, neighbours in structure and some others; about 19% of the full set was active somewhere. Unless noted, calls follow the shape of the dose curve; as a rule, active = well fitted curve in the direction sought with a large enough effect; inconclusive = small, poorly fitted or top-dose-only effect, or another doubt; inactive = no such curve, though single readings can be large; an effect the other way counts as inactive or inconclusive.

SMILES	IL-1B inflam inh	HT1080NT lethal	TDP1 cell noCPT	HT1080 IDH1KD tx	TDP1 cell CPT
COc1ccc(CNC(=O)C(CC(C)C)NC(=O)c2ccccc2C)cc1 (stereo unspecified)	i	i	i	i	i
COc1ccc(CCn2c(=O)c3ccccc3n(CC(=O)Nc3cccc(C)c3)c2=O)cc1OC	nt	nt	i	nt	i
CCOc1ccc(N(CC(=O)Nc2ccccc2OCC)S(=O)(=O)c2c(C)noc2C)cc1	i	2.3µM	3.3µM	2.3µM	5.2µM
O=C1/C(=C/c2ccncc2)Oc2cc(OS(=O)(=O)c3ccccc3)ccc21	i	?	11.6µM	?	?
COc1cc(-c2noc(CCC(=O)NC3CCCCC3)n2)cc(OC)c1OC	i	i	i	i	i
O=C(NCCc1cccc(C(F)(F)F)c1)C1CCC(=O)N(Cc2ccc(Cl)cc2)C1 (stereo unspecified)	i	i	i	i	?
Cc1cc(C)cc(-n2ncc3c2CCCC3NC(=O)c2ccccc2)c1 (stereo unspecified)	i	i	?	i	?
C#CC(C)(C)NS(=O)(=O)c1cc(-c2nnc(Nc3ccc(C)cc3)c3ccccc23)ccc1C	nt	nt	?	nt	21µM
CCCCN(CCCNC(=O)c1cc(Nc2ccc(OC)c(OC)c2)nc2ccccc12)Cc1ccccc1	nt	nt	20.6µM	nt	16.4µM
CCOC(=O)CC1C(=O)NCCN1C(=O)Nc1ccccc1 (stereo unspecified)	i	i	i	i	i
Cc1ccc(/C=N/n2nnnc2N)cc1[N+](=O)[O-]	i	i	i	i	i
C=CC(=O)Nc1cccc(N(C)c2ccnc(Nc3ccc(N4CCN(C)CC4)cc3)n2)c1	-100	i	5.2µM	?	?
CCN(CC)S(=O)(=O)c1ccc(N(C)C)c(NC(=O)C2CCCC2)c1	-54	i	i	i	i
CCOc1ccc(CCNC(=O)CN2C(=O)COc3ccc(S(=O)(=O)N(CC)CC)cc32)cc1	nt	nt	?	nt	23µM
CCOc1ccccc1NC(=O)c1cc(-c2ccncc2)nc2c(Cl)cccc12	i	?	?	?	?
Cc1nc(Sc2ccc(Br)cc2)c(C#N)c(C)c1[N+](=O)[O-]	-105	?	9.2µM	?	21µM
CCc1ccccc1Nc1ncnc2c1nc1n2CCCC1	nt	nt	i	nt	i
C=C1/C=C(\C)C(C)(O)CC(O)CC(=O)C(O)C(O)C(C)CC(C)OC(=O)/C(C)=C/CC/C=C/C(OC)C(O)CC(C)C1 (stereo unspecified)	-53	i	?	i	?
COc1cccc2sc(N3CCN(C(=O)CS(=O)(=O)c4ccc(Cl)cc4)CC3)nc12	nt	nt	18µM	nt	16µM
COc1ccccc1C(=O)Nc1ccc(OC(C)C(=O)N2CCOCC2)cc1 (stereo unspecified)	?	i	i	i	i
COC(=O)CN(c1ccc(F)cc1)S(=O)(=O)c1ccc2c(c1)OCCO2	i	i	i	i	i
COc1ccc(C2c3cc(OC)c(OC)cc3CCN2C(=O)c2ccccc2)cc1OC (stereo unspecified)	i	i	9.2µM	i	?
COc1cccc(Cn2c3ccc(NC(=O)CC(C)C(F)(F)F)cc3c(=O)n2C)c1 (stereo unspecified)	i	i	?	i	?
Cc1cc(NC(=O)/C=C/c2cccc(F)c2)n(-c2nc3ccccc3[nH]2)n1	i	i	12µM	i	23µM
Cc1nc2ccc(N)cc2c(=O)n1Cc1ccc(Cl)cc1	i	i	i	i	i
SMILES	IL-1B inflam inh	HT1080NT lethal	TDP1 cell noCPT	HT1080 IDH1KD tx	TDP1 cell CPT
Cc1nc(NCc2ccco2)c2oc3ccccc3c2n1	i	i	10µM	i	?
COc1ccc(S(=O)(=O)N2CCOCC2)cc1NC(=O)CSc1nnc2n1CCCCC2	i	i	i	i	i
CCOc1ccc(CCNC(=O)c2cc3c(=O)oc4ccc(C)cc4c3s2)cc1OCC	nt	nt	?	nt	13µM
C/C(=N\NC(=O)NC1CCCCC1)c1ccco1	i	i	i	i	i
Cc1ccc(NC(=S)N2CCCN(Cc3ccc(F)cc3)C2)c(C)c1	i	i	21µM	i	?
O=C(Nc1ccc2c(c1)OCO2)c1cc(C2CCCCN2S(=O)(=O)c2ccccc2)on1 (stereo unspecified)	i	i	?	i	16.4µM
CC(Cc1ccccc1)N1C(=O)c2cccc([N+](=O)[O-])c2C1=O (stereo unspecified)	i	i	i	i	i
Cc1ccc(S(=O)(=O)NCCNC(=O)c2ccc(C)nc2)cc1	i	i	i	i	i
Cc1nc(-c2ccccc2)sc1-c1ccc(SCC(=O)NCc2ccc(F)cc2)nn1	nt	nt	i	nt	i
Fc1ccc2[nH]c3c(N4CCc5ccccc5C4)ncnc3c2c1	?	10µM	1.8µM	2.6µM	1.8µM
CCOC(=O)CSc1nc2sc3c(c2c(=O)n1CC)CCCC3	nt	nt	i	nt	i
O=c1[nH]c2ccccc2cc1-c1nnn(-c2ccc(Cl)c(Cl)c2)n1	i	i	?	i	7.3µM
O=S(=O)(NCc1nc2cccnc2n1Cc1ccc(F)cc1)c1ccc2c(c1)CCCC2	nt	nt	?	nt	18µM
Cc1ccc(/C=C/c2onc(C)c2S(=O)(=O)N2CCC(C(=O)Nc3ccc(C)c(N(C)C)c3)CC2)cc1	nt	nt	9.2µM	nt	8.2µM
O=C(CN1C(=O)C2C3C=CC(C3)C2C1=O)OCC(=O)c1ccc([N+](=O)[O-])cc1 (stereo unspecified)	-69.4	i	?	i	?
C/C(=N\NC(=O)C(N)=O)c1cccc([N+](=O)[O-])c1	i	i	i	i	i
CSc1nc(N)c(C#N)c(-c2ccc(Cl)cc2)c1C#N	i	?	16µM	?	i
CC(C)(C)c1cc(C(=O)NNc2ccc(OC(F)(F)F)cc2)n(Cc2ccccc2)n1	nt	?	?	7.3µM	i
Cc1noc(C)c1CN(C(=S)NC(C)C)c1ccccc1	i	i	i	i	i
O=C(NCC(=O)N1CCC2(CC1)NCCc1[nH]cnc12)c1ccc(F)cc1	i	i	i	i	i
CN(C)CCC1CCN(c2cc(C#N)c(C#N)cc2[N+](=O)[O-])CC1	i	i	i	i	i
CCCCNC(=O)c1cc(C)nc2ccccc12	i	i	i	i	i
O=C(N/N=C/c1cc(Br)cc(Cl)c1O)c1ccc2c(c1)OCO2	i	?	1.03µM	?	0.82µM
Cc1cccc(/C=N/NC(=O)c2cc(-c3cccnc3)nc3ccccc23)c1	i	i	i	i	i
O=C(NCc1ccccc1)C(c1ccc(-c2ccccc2)cc1)n1c(=O)c(-c2ccco2)nc2ccccc21 (stereo unspecified)	i	?	?	?	?
